Read-out in one assay: TIMP1, TIMP1 (gene 7076)
Nature of the assay: LTEA_HepaRG_TIMP1: Life Technologies and Expression Analysis (LTEA) Assay for TIMP1 using HepaRG (AID 2283534; active = hit-call score of the fitted dose curve at least 0.9, where 1 is the maximum; inactive = score below 0.9). The following applies: mRNA level, 48 h; actives raise or lower the signal. An outline of the steps: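 Bidirectional change in TIMP1 transcript versus 0.5% DMSO, measured by TaqMan qRT-PCR with three housekeeping genes for normalization. HepaRG human liver cells dosed 48 h in duplicate, top concentration 100 uM with half-log dilutions.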

Read-out in assay [1]: Tumor necrosis factor receptor 1 (TNFRSF1A), TNFRSF1A (gene 7132)
The experiment in a line: LTEA_HepaRG_TNFRSF1A: Life Technologies and Expression Analysis (LTEA) Assay for Tumor necrosis factor receptor 1 (TNFRSF1A) using HepaRG (AID 2283535; active = hit-call score of the fitted dose curve at least 0.9, where 1 is the maximum; inactive = score below 0.9). The settings on record: mRNA level, 48 h; actives raise or lower the signal. The essentials: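 mRNA measured by qRT-PCR (TaqMan, Fluidigm arrays) against ACTB/GAPDH/POLR2A housekeepers after 48 h chemical exposure of HepaRG cells. Top concentration 100 uM, half-log 8-point series, duplicates; vehicle 0.5% DMSO, both fit directions.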

Read-out in assay [2]: Thyroid Hormone Responsive (THRSP), THRSP (gene 7069)
The experiment in a line: LTEA_HepaRG_THRSP: Life Technologies and Expression Analysis (LTEA) Assay for Thyroid Hormone Responsive (THRSP) using HepaRG (AID 2283536; active = hit-call score of the fitted dose curve at least 0.9, where 1 is the maximum; inactive = score below 0.9). The following applies: mRNA level, 48 h; actives raise or lower the signal. An outline of the steps: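 Differentiated human HepaRG cells were exposed in duplicate for 48 h in serum-free induction medium to eight concentrations (top 100 uM, half-log steps, 0.5% DMSO). Expression was quantified by TaqMan qRT-PCR, normalized to ACTB, GAPDH and POLR2A, with bidirectional fitting against DMSO.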

Read-out in assay [3]: Cellular tumor antigen p53 (Homo sapiens) (UniProt P04637)
The experiment in a line: LTEA_HepaRG_TP53: Life Technologies and Expression Analysis (LTEA) Assay for Tumor Protein P53 (TP53) using HepaRG (AID 2283537; active = hit-call score of the fitted dose curve at least 0.9, where 1 is the maximum; inactive = score below 0.9). The settings on record: mRNA level, 48 h; actives raise or lower the signal. The essentials: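 Differentiated HepaRG cells in serum-free induction medium exposed 48 h in duplicate to 8 half-log concentrations, top 100 uM, 0.5% DMSO. TP53 mRNA by TaqMan qRT-PCR (Fluidigm), normalized to ACTB, GAPDH, POLR2A; fitted bidirectionally versus DMSO.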

Read-out in assay [4]: UDP glucuronosyltransferase (UGT1A1), UGT1A1 (gene 54658)
Nature of the assay: LTEA_HepaRG_UGT1A1: Life Technologies and Expression Analysis (LTEA) Assay for UDP glucuronosyltransferase (UGT1A1) using HepaRG (AID 2283538; active = hit-call score of the fitted dose curve at least 0.9, where 1 is the maximum; inactive = score below 0.9). The settings on record: mRNA level, 48 h; actives raise or lower the signal. The essentials: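 Differentiated human HepaRG cells in serum-free induction medium were exposed in duplicate for 48 h to eight half-log concentrations up to 100 uM in 0.5% DMSO. UGT1A1 mRNA was quantified by TaqMan qRT-PCR, normalized to ACTB, GAPDH and POLR2A, and fitted bidirectionally against DMSO.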

Read-out in assay [5]: UDP glucuronosyltransferase (UGT1A6), UGT1A6 (gene 54578)
Nature of the assay: LTEA_HepaRG_UGT1A6: Life Technologies and Expression Analysis (LTEA) Assay for UDP glucuronosyltransferase (UGT1A6) using HepaRG (AID 2283539; active = hit-call score of the fitted dose curve at least 0.9, where 1 is the maximum; inactive = score below 0.9). The settings on record: mRNA level, 48 h; actives raise or lower the signal. An outline of the steps: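 Expression was quantified by TaqMan qRT-PCR on Fluidigm arrays with ACTB/GAPDH/POLR2A normalization and bidirectional fitting against 0.5% DMSO. HepaRG cells (~100,000/well) were treated in duplicate for 48 h at eight half-log concentrations up to 100 uM in serum-free induction medium.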

Read-out in assay [6]: X-box binding protein 1 (XBP1), XBP1 (gene 7494)
The experiment in a line: LTEA_HepaRG_XBP1: Life Technologies and Expression Analysis (LTEA) Assay for X-box binding protein 1 (XBP1) using HepaRG (AID 2283540; active = hit-call score of the fitted dose curve at least 0.9, where 1 is the maximum; inactive = score below 0.9). The settings on record: mRNA level, 48 h; actives raise or lower the signal. The essentials:
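XBP1 transcript by qRT-PCR (housekeeping-normalized: ACTB, GAPDH, POLR2A) after 48 h chemical treatment of HepaRG cells, 8-point half-log series topping at 100 uM, vehicle 0.5% DMSO. Gain and loss of signal fitted relative to DMSO.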

A short description of assay [7]: LTEA_HepaRG_LDH_cytotoxicity: Cytotoxicity Assessment in the Life Technologies and Expression Analysis (LTEA) Assay (AID 2283563).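 As to AC50: LDH activity released into spent culture medium as a marker of cell death.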 An outline of the steps: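 LDH release into culture medium read after 48 h chemical treatment of HepaRG cells. Duplicate wells, eight-point half-log series topping at 100 uM, 0.5% DMSO vehicle and baseline.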
Assay [8] in a line: ATG_XTT_Cytotoxicity: Cytotoxicity Assessment in the Attagene TRANS-FACTORIAL HepG2 Assay (AID 2283584). The essentials:
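Viability endpoint from XTT after 24 h chemical exposure of reporter-transfected human HepG2 liver cells; signal loss fitted relative to DMSO negative control.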

The nature of assay [9]: TOX21_p53_BLA_p2_viability: Viability Assessment in the Tox21 HCT-116 p53 Agonism Beta-lactamase Assay, Phase 2 (AID 2283591).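 Also: compound exposure lasted 16 h at 37 °C; actives lower the ATP signal meaning cytotoxicity.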 An outline of the steps:
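HCT-116 p53-bla cells (4000/well) rested 5 h at 37C, then received compounds in DMSO (217-fold dilution) for 16 h at 37C, 5% CO2. After the CCF4 read, CellTiter-Glo was added; ATP luminescence was read after 30 min at room temperature.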

Assay [10] deals with Cellular tumor antigen p53 (Homo sapiens) (UniProt P04637). The experiment in a line: TOX21_p53_BLA_p2_ratio: Tox21 HCT-116 p53 Agonism Beta-lactamase Assay, Ratio, Phase 2 (AID 2283592). An outline of the steps:
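Gain-of-signal p53 agonism was scored from the beta-lactamase FRET ratio (460/530 nm, 405 nm excitation) in HCT116 cells treated 16 h at 37C, 5% CO2, with DMSO serving as negative control and baseline.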

Assay [11] can be described thus: TOX21_p53_BLA_p3_viability: Viability Assessment in the Tox21 HCT-116 p53 Agonism Beta-lactamase Assay, Phase 3 (AID 2283593).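 Also: cells exposed to compound for 16 h before reading.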 The essentials:
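HCT-116 cells (4000/well) rested 5 h at 37C, then got DMSO compounds by pin tool (217-fold dilution) for 16 h at 37C, 5% CO2. After the bla read, CellTiter-Glo was added and luminescence read at 30 min, room temperature.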

The target in assay [12] is Cellular tumor antigen p53 (Homo sapiens) (UniProt P04637). Nature of the assay: TOX21_p53_BLA_p3_ratio: Tox21 HCT-116 p53 Agonism Beta-lactamase Assay, Ratio, Phase 3 (AID 2283596). An outline of the steps: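 HCT116 p53-bla cells (4000/well) given compound in DMSO (217-fold dilution) after 5 h, incubated 16 h at 37C. CCF4-AM substrate 2 h at room temperature; 460/530 nm emission ratio, gain fitted against DMSO.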
Chain of Cellular tumor antigen p53 (Homo sapiens) (P04637 whole entry, looked up): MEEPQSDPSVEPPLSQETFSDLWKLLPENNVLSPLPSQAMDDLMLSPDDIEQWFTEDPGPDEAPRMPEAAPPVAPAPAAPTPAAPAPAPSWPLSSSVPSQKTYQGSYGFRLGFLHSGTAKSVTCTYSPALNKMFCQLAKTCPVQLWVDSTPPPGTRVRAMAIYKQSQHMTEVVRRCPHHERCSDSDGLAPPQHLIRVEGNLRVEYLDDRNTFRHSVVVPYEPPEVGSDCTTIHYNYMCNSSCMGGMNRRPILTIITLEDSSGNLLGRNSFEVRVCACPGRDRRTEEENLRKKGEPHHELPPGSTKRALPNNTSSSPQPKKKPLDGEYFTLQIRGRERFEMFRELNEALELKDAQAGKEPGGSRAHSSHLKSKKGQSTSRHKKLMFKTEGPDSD

Assay [13] is described as follows: TOX21_p53_BLA_p4_viability: Viability Assessment in the Tox21 HCT-116 p53 Agonism Beta-lactamase Assay, Phase 4 (AID 2283597).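 Also: hits lower the luminescence signal meaning cytotoxicity.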 The essentials: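 Following a 16 h exposure at 37C, the treated HCT116 wells were first read for the FRET ratio. They were then lysed with CellTiter-Glo, and ATP luminescence was recorded after 30 min at room temperature.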
The target of assay [14] is Cellular tumor antigen p53 (Homo sapiens) (UniProt P04637). Nature of the assay: TOX21_p53_BLA_p5_ratio: Tox21 HCT-116 p53 Agonism Beta-lactamase Assay, Ratio, Phase 5 (AID 2283599). An outline of the steps:
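HCT-116 cells carrying a p53-inducible beta-lactamase reporter were seeded at 4000 cells/well and dosed after 5 h with compound in DMSO (217-fold dilution). After 16 h at 37C, CCF4-AM substrate was added for 2 h, and the 460/530 nm emission ratio was scored as gain-of-signal versus DMSO.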

Assay [15] in a line: TOX21_p53_BLA_p5_viability: Viability Assessment in the Tox21 HCT-116 p53 Agonism Beta-lactamase Assay, Phase 5 (AID 2283600). The essentials: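 After the 460/530 nm beta-lactamase measurement, the wells received an ATP-detection luciferase reagent; signal was read 30 min later at RT. Compound treatment lasted 16 h on cells pre-incubated 5 h post-seeding.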
In assay [16] the target is Cellular tumor antigen p53 (Homo sapiens) (UniProt P04637). Nature of the assay: TOX21_p53_BLA_p4_ratio: Tox21 HCT-116 p53 Agonism Beta-lactamase Assay, Ratio, Phase 4 (AID 2283601). An outline of the steps: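 HCT116 cells carrying an inducible beta-lactamase reporter were plated at 4000 cells/well, rested 5 h, then exposed to compounds in DMSO (217-fold dilution) for 16 h at 37C. CCF4-AM substrate was loaded 2 h at room temperature; 460/530 nm emission ratio scored gain-of-signal versus DMSO.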

A short description of assay [17]: Tanguay_ZF_120hpf_MORT_legacy: (Legacy) Oregon State University Tanguay Lab 120 Hour Post-fertilization zebrafish Assay for Mortality (AID 2283633).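 As to AC50: fitted as increase in binary mortality versus DMSO negative control.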 The essentials:
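Static waterborne exposure from 6 to 120 hpf at 28C of single dechorionated wild-type (5D) embryos per well, 0.64% DMSO final. Death recorded present/absent by brightfield at 24 and 120 hpf.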

A short description of assay [18]: Tanguay_ZF_120hpf_YSE_legacy: (Legacy) Oregon State University Tanguay Lab 120 Hour Post-fertilization zebrafish Assay for Yolk Sac Edema (AID 2283634). The essentials:
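Presence or absence of yolk sac edema was recorded at 120 hpf in surviving larvae. These were wild-type Tropical 5D embryos, chorion removed at 4 hpf, held in static exposure at 28C from 6 hpf with 0.64% DMSO vehicle.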

Assay [19] is described as follows: Tanguay_ZF_120hpf_AXIS_legacy: (Legacy) Oregon State University Tanguay Lab 120 Hour Post-fertilization zebrafish Assay for Body Axis Malformation (AID 2283635).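 As to AC50: potency for an increased fraction of larvae scored with body axis malformation.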 The essentials:
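Binary scoring of axis defects at 120 hpf under brightfield, fitted positive versus DMSO. Tropical 5D embryos, chorion removed by pronase at 4 hpf, were singly exposed in sealed, dark plates at 28C from 6 hpf; DMSO 0.64% final.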

Inconclusive results are not listed. Where a structure was tested more than once in an assay, its records may differ in their call. Calls of active or inactive are those of the source. The calls were made as follows, unless noted: active = hit-call score of the fitted dose curve at least 0.9, where 1 is the maximum; inconclusive = response in the unintended direction; inactive = score below 0.9.

What is called AC50 is the concentration at which the activity in the assay is half-maximal.

As to `N[C@@H](Cc1cc(I)c(Oc2ccc(O)c(I)c2)c(I)c1)C(=O)O`, the outcome with TIMP1, TIMP1 (gene 7076) was “inactive”; in [1], “inactive”; in [3], “inactive”; in [6], “inactive”; in assay [7], “inactive”; in assay [8], “inactive”. Moreover, the molecule was classed as inactive in assay [9], in assay [10], in [11], in assay [12], in [13] and in assay [14]. Also, the result in assay [15], in assay [16] and in [18] was inactive. Moreover, the AC50 was 67.4 µM (active) in [2]; 40 µM (active) in assay [4]; 40 µM (active) in assay [5]; 33.6 µM (active) in assay [10]; 36.8 µM (active) in [14]; 34.8 µM (active) in assay [16]. The AC50 in [17] is 0.233 µM (active); in assay [19] it was 0.000818 µM (active).
On to `CC(=O)S[C@@H]1CC2=CC(=O)CC[C@]2(C)[C@H]2CC[C@@]3(C)[C@@H](CC[C@@]34CCC(=O)O4)[C@H]12`, for which the outcome in the assay with TIMP1, TIMP1 (gene 7076) is “inactive”; in [1], “inactive”; in assay [3] it was “inactive”; in [8], “inactive”; in [10], “inactive”; in assay [11], “inactive”. Further, the result in assay [12], in assay [13], in assay [14], in [15], in [16] and in [17] was inactive. For the same molecule, the outcome in assay [18] and in assay [19] was inactive. The AC50 in [2] is 36.5 µM (active); in assay [4], 72.2 µM (active); in assay [5], 50 µM (active); in [6] it was 50 µM (active); in assay [7], 79.1 µM (active); in assay [10], 15.8 µM (active).

These data come from PubChem BioAssay (EPA / NIEHS).
